Source: PubChem
GalR3 antag = human GalR3 antagonism; O60755; HEK293 GalR3-CNG cAMP membrane potential fluorescence; galR3 body fused to GalR1 C-terminus; inhibition, % at 3 µM; actives 0.44% (n = 360,000); AID 651719;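 active means inhibition above the screen-wide average plus 3 SD, cut at about 13% in these data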;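 further: forskolin and galanin both at EC90 stimulate the cells; cAMP rise reported by CNG channel membrane potential dye signal; 0% = forskolin plus galanin with DMSO and 100% = forskolin alone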
GAA850 FXN act = increases GAA850 frataxin promoter reporter activity; HEK293 lucGAA850 FXN promoter luciferase reporter, 24 h; percent of 10 µM SAHA response; activation, % at 6 µM; actives 0.56% (n = 360,000); AID 540364;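 active means activation above the average of all compounds screened plus 3 SD, cutoff fixed separately per campaign, cut at about 7.5% in these data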;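 further: 0% = DMSO wells and 100% = 10 µM SAHA wells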
Gli-Sufu antag = blocks Gli-Sufu signaling in a luciferase reporter; Sufu-KO-LIGHT fibroblasts, Gli luciferase reporter luminescence; inhibition, % at 5 µM; actives 0.74% (n = 340,000); AID 588413;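 active means inhibition above about 55%, limit read from the data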;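 further: 0% = DMSO-treated cells and 100% = wells with medium but no cells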
Cardio protect = myocardial damage modulation in H9c2 cells; H9c2 cardiomyocytes, H2O2 injury protection, ATPLite, 2 h; protection from H2O2 cell death, % at 20 µM; actives 0.63% (n = 360,000); AID 588492;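 active means compounds giving at least 50% protection of heart cells from peroxide-induced death in the single-dose screen, raw or plate-pattern-corrected value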;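 further: 0% = DMSO wells with peroxide and 100% = DMSO wells without peroxide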
COUP-TFII inh = blocks human COUP-TFII nuclear receptor. P24468. HEK293T NGFI-A luciferase reporter, luminescence. inhibition, % at 8.6 µM. actives 0.7% (n = 370,000). AID 686940;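 active means inhibition above a per-plate cutoff, mean inhibition of test wells between control levels plus 3 SD, cut at about 38% in these data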;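 further: cells cotransfected with COUP-TFII expression vector driving the NGFI-A reporter; 0% = median of COUP-TF2 test wells and 100% = reporter-only cells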
Target sequence (P24468 whole entry, looked up): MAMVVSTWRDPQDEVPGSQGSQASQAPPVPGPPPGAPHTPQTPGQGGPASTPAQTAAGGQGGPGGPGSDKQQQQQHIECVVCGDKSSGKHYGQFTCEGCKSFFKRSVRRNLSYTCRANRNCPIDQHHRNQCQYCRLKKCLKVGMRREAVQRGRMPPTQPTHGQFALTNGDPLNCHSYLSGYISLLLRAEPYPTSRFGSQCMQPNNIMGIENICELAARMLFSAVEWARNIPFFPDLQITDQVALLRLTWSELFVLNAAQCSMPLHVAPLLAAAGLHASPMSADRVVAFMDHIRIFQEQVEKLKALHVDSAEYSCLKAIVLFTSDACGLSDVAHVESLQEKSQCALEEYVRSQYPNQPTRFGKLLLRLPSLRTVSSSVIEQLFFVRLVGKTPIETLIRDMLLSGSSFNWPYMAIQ
SMARCA2 activ = SMARCA2 function activation, primary screen. MG213 cells, MMTV-luciferase reporter, dexamethasone, overnight. activation, % at 9.1 µM. actives 1% (n = 370,000); in the data active means activation above about 7.8%;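 further: 0% = vehicle wells and 100% = reference activator wells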
Starred values were filed as active, the others as inactive; x = not tested or not shown. Only some compounds are listed: those with a hit (about 3.4% of all), similar ones and a draw of the others.

SMILES | GalR3 antag | GAA850 FXN act | Gli-Sufu antag | Cardio protect | COUP-TFII inh | SMARCA2 activ
Nc1c(-c2ccc(Cl)cc2)cnc2c(-c3ccccc3)cnn12 | -5.2 | 5.7 | -111.7 | -21.3 | -39.0 | 7.9*
C[C@@H]1ON(C)[C@H]2C[C@H]3c4[nH]c5c(-c6ccc7c(c6)OCO7)cccc5c4CCN3C[C@@H]12 | x | x | x | x | -4.0 | -3.1
CN(CCOc1ccc(-c2ccn(S(=O)(=O)c3cccc4ccccc34)n2)cc1)c1ccccn1 | -2.0 | 0.5 | 17.7 | -10.1 | -14.5 | 5.2
Cc1cccc(C)c1NC(=O)Cn1nnc(-c2ccc(CN3CCC(C)CC3)cc2)n1 | -5.0 | -2.4 | 27.8 | -10.3 | -5.8 | -1.0
O=C(N/N=C/c1cc(Cl)cc([N+](=O)[O-])c1O)c1ccccc1NS(=O)(=O)c1cccs1 | 1.9 | 0.1 | 2.5 | 49.9* | 5.7 | -2.6
C[C@@H]1COc2cc(Br)ccc2S(=O)(=O)N1Cc1cn(CC2CCCCC2)nn1 | x | x | x | x | 7.8 | -1.8
O=S1(=O)CC(N2CC=CC2)CN1C1CCCCC1 (stereo not drawn) | 0.8 | x | x | 2.3 | -14.3 | 3.7
O=C(C(=O)N(Cc1ccccc1)Cc1ccccc1)c1c(-c2ccccc2)[nH]c2ccccc12 | -2.2 | -8.4 | 2.7 | 86.5* | -4.6 | -6.3
Cc1nc2ccccc2c(=O)n1/N=C/c1cc(Br)ccc1O | -8.0 | -0.9 | -29.9 | 54.0* | -0.2 | -0.7
C(=N\Nc1nc2ccccc2[nH]1)/c1cccc2cccnc12 | 4.9 | -10.1 | 67.3* | -15.0 | -40.0 | -3.2
COC(=O)[C@H]1C[C@@]2(c3ccccc3)c3ccccc3N[C@H]2N1 | x | x | x | x | 2.3 | -3.4
CN1CCc2nc3ccccc3c(C(=O)OCC(=O)N(CCC#N)c3ccccc3)c2C1 | -0.7 | -1.4 | 16.5 | 58.3* | 4.2 | -5.3
Cc1ccc2c(c1)-c1c(cnn1CC(=O)NCCc1ccc(O)cc1)CO2 | x | x | x | x | 10.2 | -2.8
COCCN1CC(C(=O)NCc2ncccc2C)CCC1=O (stereo not drawn) | -0.4 | 1.7 | 5.0 | -3.4 | 1.0 | -1.2
CC(C)(C)C1CCc2c(sc(NC(=O)CSc3ncn[nH]3)c2C#N)C1 (stereo not drawn) | -3.2 | -3.8 | 2.7 | -20.0 | -3.6 | -2.8
Cc1ccc(NCc2ccc(O)c3ncccc23)cc1 | -7.2 | 3.0 | -9.7 | 81.8* | -9.5 | -1.6
COc1ccc(NC(=O)CC(CC(=O)O)c2cc(OC)c(OC)c(OC)c2)cc1 (stereo not drawn) | -5.2 | -1.5 | 2.8 | 6.7 | 4.7 | -1.9
CC(C)(C)c1ccc(NC(=O)c2cc(C3CCCN(S(=O)(=O)c4cccc5cccnc45)C3)on2)cc1 (stereo not drawn) | -9.0 | -3.3 | x | 1.9 | -11.1 | -1.7
Oc1cccc2ccc[n+](CC(O)Cn3c4ccccc4c4ccccc43)c12 (stereo not drawn) | -5.4 | -1.2 | 14.0 | 15.3 | 23.5 | -1.2
Cc1ccc2cc3c(NC(=O)c4cccnc4)nn(C)c3nc2c1 | -3.4 | -1.4 | 1.8 | 58.9* | -9.3 | -0.6
COc1cc(Br)c(CN2C(=O)NC3(CCCCCC3)C2=O)cc1OC | -9.7 | -2.1 | -0.8 | 10.1 | 7.7 | -1.4
CCCCn1c(N)c(N(CCOC)C(=O)c2cc(S(=O)(=O)N3CCOCC3)ccc2Cl)c(=O)[nH]c1=O | -5.5 | -0.3 | -4.6 | -0.7 | -2.7 | 2.9
Cc1cc(N)n(-c2nc(-c3cccnc3)nc3ccccc23)n1 | -4.4 | -2.9 | 3.9 | 86.4* | -7.2 | -1.6
CC1CCN(S(=O)(=O)c2ccc(C(=O)Nc3ccccc3-c3nc4ccccc4[nH]3)cc2)CC1 | -12.6 | 0.8 | 13.2 | -18.6 | 8.1 | 9.7*
O=C(O)c1ccc(N2CC3CC(C2)c2cccc(=O)n2C3)c(NC(=S)Nc2ccc(Br)cc2)c1 (stereo not drawn) | -10.0 | 0.8 | -5.7 | -17.8 | -3.4 | 1.5
SMILES | GalR3 antag | GAA850 FXN act | Gli-Sufu antag | Cardio protect | COUP-TFII inh | SMARCA2 activ
CC1(C)Oc2ccc3ccc(=O)oc3c2/C(=C/Nc2ccccn2)C1=O | -4.2 | 1.0 | -15.6 | 55.9* | 12.2 | -2.4
Cc1ccc(C(=O)NC(=S)Nc2ccc(NC(=O)c3cccs3)cc2)cc1[N+](=O)[O-] | -2.8 | 2.9 | 13.5 | -10.2 | 2.0 | 0.3
O=c1c2ccccc2nnn1CSc1nc2ccccc2[nH]1 | -11.4 | 4.0 | -67.7 | 8.6 | -26.9 | 13.7*
CCc1c(C)nc2cc(-c3cc(OC)cc(OC)c3)nn2c1N1CCN(CCN2CCOCC2)CC1 | -1.6 | -0.3 | 14.6 | 91.1* | -12.1 | -0.5
O=c1[nH]nc(CNc2ccc(C(F)(F)F)cc2)c2ccccc12 | -1.7 | 5.3 | -15.9 | 68.7* | -6.5 | 1.1
O=C(NC1CCN(Cc2ccccc2)CC1)c1cccc(S(=O)(=O)Nc2ccc(Br)cc2)c1 | -8.2 | -0.7 | 37.0 | -18.9 | 9.6 | -4.7
CCC[C@H]1[C@@H](NC(=O)c2cccc(C(F)(F)F)c2)CC[C@@]23CCCN2C(=O)CCC[C@@H]13 | x | x | x | x | -2.1 | x
Cc1cc(C(=O)NC2CCCc3c2cnn3-c2cccc(C)c2C)no1 (stereo not drawn) | -4.2 | -5.8 | 33.9 | -9.8 | -15.8 | -3.7
